Source: PubChem BioAssay (several laboratories)
A selection: hits, their analogues and other compounds. The true share with any hit is near 3.5%.
MBD2 DNA inh = inhibitors of MBD2 binding to methylated DNA, primary screen, biochemical, TR-FRET, DNA-binding domain, human. hit rate 0.31% among 370,000. MBD2 binding to methylated oligonucleotide. AID 686964, 2013. inhibition, % at 4.4 µM. Methyl-CpG-binding domain protein 2 (Homo sapiens), Q9UBB5; in the data active = inhibition above about 13%
Target sequence (Q9UBB5 whole entry, looked up, the tested form may be a part): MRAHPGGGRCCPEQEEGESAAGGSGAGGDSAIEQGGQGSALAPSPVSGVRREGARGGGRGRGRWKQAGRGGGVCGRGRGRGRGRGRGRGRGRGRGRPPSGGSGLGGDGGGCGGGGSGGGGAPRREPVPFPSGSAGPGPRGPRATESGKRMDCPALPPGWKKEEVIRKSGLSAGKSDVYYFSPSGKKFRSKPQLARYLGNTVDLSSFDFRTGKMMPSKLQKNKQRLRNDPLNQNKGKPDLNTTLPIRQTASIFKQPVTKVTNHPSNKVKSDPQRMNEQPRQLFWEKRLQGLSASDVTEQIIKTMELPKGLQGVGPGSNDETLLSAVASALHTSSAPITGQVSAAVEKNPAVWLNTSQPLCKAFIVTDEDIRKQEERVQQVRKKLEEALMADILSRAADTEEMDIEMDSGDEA
rCAG binder = binders of r(CAG) RNA repeats, primary screen, biochemical, fluorescence; r(CAG) RNA repeat, TO-PRO-1 dye displacement fluorescence; inhibition, % at 3 µM; hit rate 1.3% among 370,000; AID 651821, 2012;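 active = inhibition above the plate cutoff, the mean of all test compounds on that plate plus 3 SD, cut at about 35% in these data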;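 also: higher means more dye released from RNA so lower well fluorescence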
UHRF1 binding = UHRF1 methylated DNA binding inhibitors, primary screen, counter-screen for MBD2 inhibitor project, biochemical, TR-FRET, human UHRF1, single concentration | E3 ubiquitin-protein ligase UHRF1 (Homo sapiens), Q96T88 | hit rate 0.75% among 370,000 | AID 687016, 2013 | UHRF1 binding to methylated oligo | inhibition, % at 4.4 µM; in the data active = inhibition above about 21%;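 also: UHRF1 SRA domain binding a hemimethylated CpG hairpin DNA probe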
PG9 binder = binders of HIV-1 gp120 antibody PG9, primary screen, biochemical, TR-FRET | TR-FRET gp120-PG9 antibody binding | inhibition, % at 6.7 µM | hit rate 0.43% among 360,000; in the data active = inhibition above about 8.5%
LEDGF integ inh = blockers of LEDGF/p75-dependent integrase strand transfer – biochemical, TR-FRET, high throughput, primary screen. HIV-1 integrase (with human LEDGF/p75). TR-FRET IN-LEDGF/p75 DNA integration, Eu/Cy5. inhibition, % at 3.7 µM. hit rate 0.64% among 370,000;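 active = inhibition above the screen-wide mean plus 3 SD, cut at about 13% in these data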;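 also: signal is the Cy5 over europium emission ratio at 671 and 618 nm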
DNMT1 inh = human DNMT1 methyltransferase inhibitors, primary screen, biochemical, molecular beacon, fluorescence, HinP1I cleavage, uHTS. DNA (cytosine-5)-methyltransferase 1 (Homo sapiens), P26358. inhibition (reported as % activation of signal), % at 10 µM. hit rate 0.83% among 360,000; in the data active = inhibition above about 50%
rCAG binder conf = small molecules binding CAG repeat RNA – biochemical, fluorescence, confirmation; shares compounds with rCAG binder; r(CAG) RNA repeat, TO-PRO-1 dye displacement fluorescence; inhibition, % at 3 µM; hit rate 70% among 4,300; AID 652065, 2013;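 active = inhibition above a per-plate cutoff, the mean inhibition of sample wells plus 3 SD, cut at about 35% in these data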;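 also: loss of TO-PRO-1 fluorescence as compound displaces dye from 1x1 AA loop RNA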
DNA CAG counter = displacement of TO-PRO-1 from CAG DNA duplex, counter-screen for rCAG RNA repeat binder project, biochemical, fluorescence, TO-PRO-1 dye, d(CAG) DNA oligo; shares compounds with rCAG binder; d(CAG) DNA oligo TO-PRO-1 dye displacement; inhibition, % at 3 µM; hit rate 94% among 4,300;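 active = inhibition above its plate's cutoff, the mean test-well inhibition plus 3 SD, cut at about 4.8% in these data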;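 also: hits displace the dye from DNA and so lower well fluorescence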
Of the large screens only hits and unclear results are named; the others gave an inactive call (follow-up assays come after a bar, where shown).

COC(=O)c1oc2c(c1C)C(=O)CCC2	none
Cc1cc(C)n2nc(CC(=O)NNC(=O)COc3cccc(C)c3C)nc2n1	none
O=C(O)CSC(C(=O)Nc1ccc(Br)cc1)c1ccc(Cl)cc1 (stereo unspecified)	rCAG binder 37.2 | rCAG binder conf inactive | DNA CAG counter 5.4
COC(=O)c1c(NC(=O)C2CCCCC2C(=O)O)sc2c1CCCCC2 (stereo unspecified)	rCAG binder 48 | rCAG binder conf inactive | DNA CAG counter 5.7
COC(=O)c1ccc2c(=O)n(NC(C)=O)c(=S)[nH]c2c1	none
Cc1cc(C)c2nc(NNC(=O)c3ccc(S(=O)(=O)N4CCc5ccccc5C4)cc3)sc2c1	rCAG binder 61, LEDGF integ inh 20 | rCAG binder conf 50 | DNA CAG counter 26
Cc1ccc(S(=O)(=O)Nc2ccc3c4c(cccc24)CC3)c(C)c1	none
C/C=C1\NC(=O)[C@H](C)NC(=O)[C@@H](NC(=O)[C@@H](Cc2ccc(O)cc2)NC(=O)[C@@H](NC(=O)/C(C)=C/C)C(C)C)[C@@H](C)OC(=O)[C@H](CCCCc2ccc(O)cc2)NC(=O)[C@@H](CCC(=O)O)NC1=O	rCAG binder 35.8 | rCAG binder conf inactive | DNA CAG counter 6.7
Cc1ccc(S(=O)(=O)N2CCOCC2)cc1C(=O)Nc1ccc(N2CCCCCC2)cc1	none
Cc1cnc(CNC(=O)c2ccc3sc([C@@H]4O[C@H](CO)[C@H](O)[C@H](O)[C@H]4O)nc3c2)cn1	none
CC(=O)c1ccc(NS(=O)(=O)c2cccc(C(=O)Nc3ccccc3C(=O)O)c2)cc1	rCAG binder 48.6 | rCAG binder conf inactive | DNA CAG counter 6.4
O=S1(=O)c2ccc(N3CCCC3)cc2Oc2ccccc2CN1Cc1cn(Cc2ccc(F)cc2)nn1	none (no result: PG9 binder, DNMT1 inh)
CC(=O)c1ccc(N2CCN(S(=O)(=O)c3ccc4c(c3)CCC(=O)N4)CC2)cc1	none
O=C(NOC(=O)c1c(F)cccc1Cl)c1ccc(Cl)c(Cl)c1	none
O=C(O)c1cccc(NC(=O)c2cn(-c3ccccc3)nc2-c2ccc(F)cc2)c1	rCAG binder 38 | rCAG binder conf inactive | DNA CAG counter 5.5
COc1ccc(C)cc1NC(=O)c1ccccc1NS(=O)(=O)c1ccc(Cl)s1	rCAG binder 90 | rCAG binder conf 84 | DNA CAG counter 54
COc1cc(/C=C2\C(=N)N3N=C(S(C)(=O)=O)SC3=NC2=O)ccc1OCCOc1ccccc1C	rCAG binder 40 | rCAG binder conf 91 | DNA CAG counter 76
CN(C)CC(=O)N[C@@H]1CC[C@@H](CC(=O)NCCN2CCCCC2)O[C@@H]1CO	none (no result: DNMT1 inh)
O=C(O)c1ccccc1-c1ccccc1C(=O)Nc1ccc(-c2nc3cc(Cl)ccc3o2)cc1	rCAG binder 71 | rCAG binder conf 85 | DNA CAG counter 54
CC(=O)NC(C(=O)c1ccccc1)N1CCCCC1 (stereo unspecified)	none
Cc1ccc(-n2nc(C)c3c2NC2=C(C(=O)CC(C)(C)C2)C3c2ccccc2OCC(=O)O)cc1 (stereo unspecified)	rCAG binder 37 | rCAG binder conf 41 | DNA CAG counter 9.4
Cc1cc(NS(=O)(=O)c2ccc(NC(=O)CSc3nnc(-c4ccco4)n3-c3ccc(Cl)cc3)cc2)nc(C)n1	rCAG binder 46 (no result: PG9 binder, DNMT1 inh) | rCAG binder conf inactive | DNA CAG counter 12
O=C(CSc1nc2ccccc2n1CCc1ccccc1)c1ccc(O)c(O)c1	MBD2 DNA inh 26, rCAG binder 61, UHRF1 binding 57, LEDGF integ inh 32, DNMT1 inh 97 | rCAG binder conf 64 | DNA CAG counter 38
COCCNC(=O)c1cn(C)c2ccc(S(=O)(=O)N3CCCCC3)cc2c1=O	none
COc1ccc([C@H]2OC(=O)C[C@H]2C(=O)N2CCN(c3ccccc3Cl)CC2)cc1OC	none (no result: PG9 binder, DNMT1 inh)
CC1(C(=O)NS(=O)(=O)c2cccs2)CCN1C(=O)c1ccccc1CCc1ccccc1 (stereo unspecified)	rCAG binder 43.8 | rCAG binder conf inactive | DNA CAG counter 7.0
OC[C@@H]1CN(CCc2ccccc2)C[C@H](n2cnc3c(NCc4ccc(F)cc4)ncnc32)O1	none
O=C(O)c1cccc(-n2c(O)c(C=C3N=c4ccccc4=N3)sc2=S)c1	rCAG binder 81 | rCAG binder conf 64 | DNA CAG counter 22
CON(c1nc(Cl)nc(N(C)C)n1)S(=O)(=O)c1ccccc1Cl	none
Cn1c(=O)c(C#N)c(-c2ccc(F)cc2)c2cc(C(=O)c3cc(Cl)cc(Cl)c3O)cnc21	rCAG binder 74.7 | rCAG binder conf 82.9 | DNA CAG counter 41.3
CCCCn1nnnc1C(c1cc2ccccc2o1)N1CCN(c2ccncc2)CC1 (stereo unspecified)	none (no result: DNMT1 inh)
Cc1ccc(-c2n[nH]c3c2C(c2ccccc2)N(c2ccc(C(=O)O)cc2)C3=O)cc1 (stereo unspecified)	rCAG binder 45 | rCAG binder conf inactive | DNA CAG counter 6.2
O=C(NCc1ccccc1)C(C1CC1)n1c(=O)c(-c2cc3ccccc3[nH]2)nc2ccccc21 (stereo unspecified)	none (no result: DNMT1 inh)
CC(=O)Nc1cccc(C(=O)N2CCN(S(=O)(=O)c3ccc(C4CCCCC4)cc3)CC2)c1	none
Cc1[nH]n(-c2ncc(-c3ccccc3)s2)c(=O)c1C(c1ccc(Cl)cc1)C(C#N)C#N (stereo unspecified)	rCAG binder 46 | rCAG binder conf 81 | DNA CAG counter 48
Cc1oc2c(c(C)cc3oc(=O)c(CC(=O)N[C@@H](CC(C)C)C(=O)O)c(C)c32)c1C	rCAG binder 43 | rCAG binder conf inactive | DNA CAG counter 6.3
C=CCNC(=O)c1c(CSc2ccc(F)cc2)noc1C(=O)NCCC	none
S=c1[nH]nc(-c2ccco2)n1/N=C/C(Cl)=C/c1ccccc1	rCAG binder 58 | rCAG binder conf 52 | DNA CAG counter 18
CCn1nc(NS(=O)(=O)c2ccc(NC(C)=O)cc2)c2cc3ccccc3nc21	none
Nc1[nH]c(C(=O)c2ccccc2)c(-c2ccc3ccccc3c2)c1C(=O)NCCc1ccc(Cl)cc1	none (no result: rCAG binder, PG9 binder, DNMT1 inh)
O=C1CCN(Cc2ccccc2)S(=O)(=O)c2ccc(C(F)(F)F)cc21	none
Cc1c(OC(C(=O)O)c2ccccc2)ccc2c1oc(=O)c1ccccc12 (stereo unspecified)	rCAG binder 36 | rCAG binder conf 48 | DNA CAG counter 14
CNC(=O)C[C@H]1C(=O)N(Cc2ccccc2)C[C@@H]1Cc1ccccc1	none
